Source: PubChem (National Center for Advancing Translational Sciences (NCATS))
The list is not random: actives were taken first. Their share in the collection is about 5.2%.
Tau fibril FP: tau fibrillization inhibition (FP). K18 P301L tau heparin fibrillization, Alexa594 FP, 6 h. Potency, µM (highest dose often 57.7 µM), without a hit: at the top dose activity, negative = inhibition, usual class: inhibitors. actives 0.39% (n = 280,000); note: potency is the fitted concentration of half-maximal effect; nearly all actives have a fitted effect of over 55% in size
Target sequence (P10636 561-689 P618L limits assumed): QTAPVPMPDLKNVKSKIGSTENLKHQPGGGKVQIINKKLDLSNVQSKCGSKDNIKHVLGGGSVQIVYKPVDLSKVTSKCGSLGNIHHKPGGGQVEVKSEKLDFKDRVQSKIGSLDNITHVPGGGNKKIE
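Read-out: fluorescence polarization of Alexa 594-labeled tau (0.24 uM), 555 nm excitation, 632 nm emission. Mixtures held 15 uM unlabeled K18 P301L, compound and 20 uM heparin, pH 7 acetate buffer, incubated 6 hr at 37 C.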
Sfp inh: blocks B. subtilis Sfp PPTase activity. Q9F4F7. AID 1490. Potency, µM, inactives show largest response in the series, negative = inhibition, most hits filed as inhibitors. Biochemical Sfp PPTase activity, qHTS. actives 3.5% (n = 310,000);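 note: the enzyme is Sfp with the accession as filed and its product quenches rhodamine fluorescence; potency is the fitted concentration of half-maximal effect; 0% = enzyme reaction without inhibitor and -100% = no enzyme wells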
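After 15 min at room temperature with compound, 15 nM Sfp received 5 uM rhodamine-CoA plus 12.5 uM BHQ-2-ybbR (50 mM Hepes pH 7.6, 10 mM MgCl2). Rate came from the fluorescence difference over 30 min, ex 525/em 598 nm.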
Tau fibril ThT: tau fibrillization inhibition (ThT binding). P10636. recombinant tau K18 P301L, heparin-induced fibrillization, ThT fluorescence. Potency, µM (top dose mostly 57.4 µM), without a hit: at the highest dose activity, negative = inhibition, actives largely listed as inhibitors. actives 2.1% (n = 270,000); note: potency is the fitted concentration of half-maximal effect; nearly all actives have a fitted effect of over 55% in size
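Heparin-induced fibrillization of the P301L-mutant K18 repeat-domain fragment of human tau was followed by ThT binding in quantitative high-throughput format.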
Coupling enz: inhibits coupling enzyme system, counter-screen for aldolase hits; coupling enzyme system counterscreen, AmpLite Red fluorescence; activity change, negative = inhibition, % at 58.2 µM, hits read low; actives 0.67% (n = 290,000); AID 2472; in the data active = activity change below about -30%
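First, compound is pin-transferred into glyceraldehyde-3-phosphate coupling-enzyme reagent at 57.5 uM final and held 10 min at RT. Next, substrate, coupling system and AmpLite Red are added. After 20 min RT, fluorescence (525/598 nm) is read.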
Tau fluor cs: counter-screen for tau fibril formation inhibitors. AID 1463. actives 0.93% (n = 280,000). Potency, µM (doses to about 57.7 µM), inactives show top-dose activity change, negative = decrease. tau K18 P301L Alexa594 fluorescence, heparin fibrillization; note: potency is the fitted concentration of half-maximal effect; nearly all actives have a fitted effect of over 55% in size
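Human tau K18 P301L (15 uM unlabeled, 0.24 uM Alexa 594-labeled) in 100 mM sodium acetate pH 7 with 20 uM heparin, 6 hr at 37 C. ThT 30 uM added, 1 hr ambient; Alexa 594 FP and total fluorescence read at 555/632 nm.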
Active calls of the source: *; ? = inconclusive; nt = not tested or not shown; [ ] = remark or other dose. Unless noted, calls come from the whole dose curve; as a rule, active = well fitted curve in the direction sought with a large enough effect; inconclusive = small, poorly fitted or top-dose-only effect, or another doubt; inactive = no such curve, though single readings can be large; an effect the other way counts as inactive or inconclusive. Unless noted, % is set by controls: 0 for no effect and ±100 for the full control effect.

SMILES	Tau fibril FP	Sfp inh	Tau fibril ThT	Coupling enz	Tau fluor cs
Cc1ccc(/C=C2/C(=O)ON=C2c2ccccc2)o1	-1%	14µM*	?	1	-22%
CCOc1ccc(C(=O)Nc2ccc(-c3cc4ccccc4oc3=O)cc2)cc1Br	?	nt	?	nt	-4%
Cc1ccc(S(=O)(=O)NCCc2nnc3ccc(SCc4ccccc4C)nn23)cc1	-4%	nt	-8%	nt	-5%
C/C=C\C(=O)Nc1cccc(C2=NOC3(C2)C[C@H](C(N)=O)N(C(=O)/C=C/CC)C3)c1 (some centres undefined)	6%	3%	11%	0	21%
O=C(Oc1cccc(C(=S)N2CCOCC2)c1)c1ccccc1	nt	56µM*	nt	0	nt
C/C(=C/c1oc2ccc(O)cc2c1[N+](=O)[O-])N(C)C	-12%	71µM*	4µM*	0	?
COc1ccc(C)c2sc(N(Cc3cccnc3)C(C)=O)nc12	?	nt	-12%	nt	-17%
O=C(Nc1nnc(S(=O)(=O)N2CCCCC2)s1)c1ccc(F)cc1	17%	nt	4.5µM*	nt	?
O=C(CCCn1ccc2cc(S(=O)(=O)N3CCCC3)ccc21)NCc1ccc(Cl)cc1	?	nt	0%	nt	-26%
CCCCn1c(=O)n(Cc2cccc(F)c2)c(=O)c2c1ncn2Cc1ccco1	-7%	40µM*	-10%	0	-17%
CCOc1ccc(NC(=O)C2CCC(CNS(=O)(=O)c3ccc(Br)s3)CC2)cc1 (centres undefined)	?	nt	-11%	nt	-11%
Cc1noc(C)c1-c1ccc2ncnc(NCc3ccc(C(F)(F)F)cc3)c2c1	nt	16%	nt	-2	nt
O=C1NC(c2ccccc2)=C(c2ccc3ccccc3n2)C(c2ccncc2)N1 (centres undefined)	-16%	14%	11µM*	-1	?
COC(=O)[C@H]1[C@H]2C[C@@H]3c4[nH]c5cc(OC)ccc5c4CCN3C[C@H]2C[C@@H](OC(=O)c2ccc(N)cc2)[C@@H]1OC	-4%	10%	14µM*	2	?
COc1ccccc1NCC(=O)c1ccc(C)c(C)c1	nt	-17%	nt	0	nt
CC(=O)Nc1ccc2nc(SCCOc3ccccc3Cl)sc2c1	11µM*	nt	?	nt	11µM*[quencher]
COc1ccc(N=C2NC(=O)S/C2=C\c2ccc(N(C)C)cc2)cc1	?	-7%	1.1µM*	1	?
COc1ccc(Cc2nc3ccccc3n2Cc2ccccc2F)cc1	-3%	nt	?	nt	-13%
O=c1oc2ccc3ccccc3c2cc1-c1nnc(Nc2ccccc2)s1	5%	nt	?	nt	-3%
Cc1ccc(Cl)cc1NC(=O)c1cnn2c(C(F)F)cc(-c3ccccc3)nc12	-1%	nt	0%	nt	3%
CCOc1ccccc1NC(=O)c1ccc(F)c(S(=O)(=O)NCc2ccc3c(c2)OCO3)c1	-5%	nt	-1%	nt	-19%
COc1ccc(CNC(=O)c2cc3ccccc3oc2=O)cc1	nt	9%	nt	0	nt
COc1cc(OC)cc(C(=O)NC(=S)Nc2ccc(Cl)c(C(=O)O)c2)c1	-3%	-25%	-2%	8	-3%
CCCC(=O)Nc1nc(C)c(-c2csc(Nc3ccccc3OC)n2)s1	20%	-27%	13µM*	1	16µM*[quencher]
CCOC(=O)c1c(-c2ccc(C)o2)csc1NC(=O)CSc1nnc(C)s1	-11%	22µM*	?	-8	-18%
N#Cc1ccccc1S(=O)(=O)N1CCN(CC(O)COc2ccccc2F)CC1 (centres undefined)	nt	56µM*	nt	1	nt
CCn1c(=O)c(C(=O)CN(C)Cc2cccc(OC)c2OC)c(N)n(Cc2ccccc2)c1=O	7%	63µM*	-2%	-3	4%
CN1CC(O)C2=CC(=O)C(=O)C=C21 (centres undefined)	13µM*	5.6µM*	3.2µM*	nt	5.6µM*[quencher]
COCCCNC(=S)NNC(=S)NCCCOC	-2%	45µM*	0%	3	3%
CCOc1c(Cl)cc(CNCC(O)c2ccccc2)cc1OC (centres undefined)	0%	3%	3%	3	-6%
